From PubChem BioAssay (NCI)
About 83,000 compounds went through this panel and 20% of them were active in at least one assay; those are over-represented in the sample as a whole.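 Cells were grown in 96-well plates and exposed to the test compound at a single concentration for 48 hours; results are reported as percent growth, with values below 10 considered active.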 The source made the active and inactive calls.

Key:
Assay in all cases: NCI-60 one-dose screen, 48 h (100 = growth as untreated, 0 = no growth, -100 = all killed)
Conditions in all cases: 10 µM unless noted
[1] = tested on: SR leukemia
[2] = tested on: RPMI-8226 leukemia
[3] = tested on: OVCAR-8 ovarian
[4] = tested on: OVCAR-5 ovarian
[5] = tested on: OVCAR-4 ovarian
[6] = tested on: SK-OV-3 ovarian
[7] = tested on: IGROV1 ovarian
[8] = tested on: OVCAR-3 ovarian
[9] = tested on: HS 578T breast
[10] = tested on: NCI/ADR-RES ovarian
[11] = tested on: BT-549 breast
[12] = tested on: MDA-MB-435 melanoma
[13] = tested on: SW-620 colon
[14] = tested on: MCF7 breast
[15] = tested on: HCT-116 colon
[16] = tested on: HCC-2998 colon
[17] = tested on: KM12 colon
[18] = tested on: T-47D breast

Measured: growth

CCN(CC)CCCNC(=O)c1ccc(N)cc1
inactive: [1] 86.6% | [2] 105% | [3] 106% | [4] 97.1% | [5] 114% | [6] 112% | [7] 100% | [8] 111% | [9] 99.2% | [10] 102% | [11] 102% | [12] 108% | [13] 97.8% | [14] 95.1% | [15] 94.8% | [16] 126% | [17] 107%

Cc1ccc(S(=O)(=O)NN/C(N)=N\S(=O)(=O)c2cc(C)c(Cl)cc2SCc2ccccc2)cc1
inactive: [1] 70.4% | [2] 34.1% | [3] 109% | [4] 89.2% | [5] 89.5% | [6] 102% | [8] 121% | [10] 97.1% | [18] 87.9% | [12] 96.4% | [13] 96.6% | [14] 99.8% | [15] 94.6% | [16] 107% | [17] 97.3%

COc1cc2c(cc1OC)-c1ccc3cc4c(cc3c1N(CCCN1CCCCC1)C2)OCO4
active: [1] -7.48%
inactive: [2] 14.5% | [3] 32.6% | [4] 74.7% | [5] 63.4% | [6] 75.7% | [7] 33.7% | [8] 60.8% | [9] 56.1% | [10] 54.7% | [11] 40.7% | [12] 69.6% | [13] 38% | [14] 46.3% | [15] 24.6% | [16] 80.9% | [17] 48.5%

CCN(CC)c1ccc(Nc2ccc(CC(=O)c3ccccc3)cc2)cc1
inactive: [1] 55.3% | [2] 49.9% | [3] 84.8% | [4] 98.3% | [5] 87.8% | [6] 97.8% | [7] 88.4% | [8] 84.3% | [10] 73.6% | [18] 74.3% | [11] 82.4% | [12] 80.2% | [13] 89.9% | [14] 83.6% | [15] 82.4% | [16] 94.9% | [17] 74.9%

COc1ccc(-c2nc3sc4c(c3c(=O)[nH]2)CCCC4)c2ccccc12
inactive: [2] 11.5% | [3] 12.8% | [6] 33.7% | [7] 37.5% | [13] 18.9% | [15] 10.7% | [16] 12.3%
active: [1] 7.04% | [4] -17.7% | [5] -7.19% | [8] -64.5% | [9] -0.402% | [10] 5.34% | [12] -70.3% | [14] 9.63% | [17] 7.22%

Cc1ccc(/C(=N\N=C(N)N)c2ccccc2)cc1
inactive: [1] 10.8% | [3] 22.4% | [4] 51.4% | [5] 15.8% | [10] 15.5% | [13] 30.3%
active: [2] -7.92% | [6] 4.12% | [7] -0.836% | [8] -38.5% | [12] 0.321% | [14] 5.02% | [15] -66.6% | [16] -3.26% | [17] 2.94%

COc1cc(C2CC(c3ccc(Nc4nc(Nc5ccc(F)cc5)nc(Nc5ccc(Cl)cc5)n4)cc3)=NN2C(C)=O)cc(OC)c1OC (configuration not stated)
inactive: [1] 45.3% | [2] 19.1% | [3] 62.5% | [4] 83.5% | [5] 77.6% | [6] 92.8% | [7] 43.5% | [8] 82.7% | [10] 69.8% | [18] 19% | [11] 13.4% | [12] 95.7% | [13] 87% | [14] 46.6% | [15] 55.1% | [16] 89.3% | [17] 71.2%

CCN(CCO)CC(=O)c1cc(Cl)cc(Cl)c1Cl
inactive: [1] 95.4% | [2] 97.1% | [3] 103% | [4] 109% | [5] 115% | [6] 102% | [7] 109% | [8] 106% | [9] 101% | [10] 102% | [11] 93.7% | [12] 105% | [13] 102% | [14] 98.9% | [15] 98.9% | [16] 98.2% | [17] 102%

CO[C@H]1/C=C/O[C@@]2(C)Oc3c(C)c(O)c4c(c3C2=O)C(=O)C(/C=N/N(c2ccccc2)c2ccccc2)=C(NC(=O)/C(C)=C\C=C\[C@H](C)[C@H](O)[C@@H](C)[C@@H](O)[C@@H](C)[C@H](OC(C)=O)[C@@H]1C)C4=O
active: [1] -13% | [2] -19.1% | [3] 7.09% | [4] -43.7% | [5] 9.98% | [7] -16.3% | [8] -83% | [9] -0.488% | [10] 6.55% | [12] -17.4% | [13] 2.36% | [14] 2.54% | [15] 0.555% | [16] -70.4% | [17] -23.9%
inactive: [6] 12.2%
